In paper PMC4336329 (PLoS ONE, 2015):
About 14,000 (4.5%) of roughly 310,000 compounds showed an effect of 50% or more. Effects have a minus sign here. For the sample, strong results were picked, then their nearest neighbours and some compounds at random.

Each compound was assayed against human ether-à-go-go-related gene (hERG) potassium channel (human, UniProt Q12809) (assay: primary screen, population patch clamp on CHO cells stably expressing hERG; higher = less effect of the substance).
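Also: peak tail current of the secondary pulse compared with the same well before compound.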

human ether-à-go-go-related gene (hERG) potassium channel, sequence (Q12809 whole entry, looked up): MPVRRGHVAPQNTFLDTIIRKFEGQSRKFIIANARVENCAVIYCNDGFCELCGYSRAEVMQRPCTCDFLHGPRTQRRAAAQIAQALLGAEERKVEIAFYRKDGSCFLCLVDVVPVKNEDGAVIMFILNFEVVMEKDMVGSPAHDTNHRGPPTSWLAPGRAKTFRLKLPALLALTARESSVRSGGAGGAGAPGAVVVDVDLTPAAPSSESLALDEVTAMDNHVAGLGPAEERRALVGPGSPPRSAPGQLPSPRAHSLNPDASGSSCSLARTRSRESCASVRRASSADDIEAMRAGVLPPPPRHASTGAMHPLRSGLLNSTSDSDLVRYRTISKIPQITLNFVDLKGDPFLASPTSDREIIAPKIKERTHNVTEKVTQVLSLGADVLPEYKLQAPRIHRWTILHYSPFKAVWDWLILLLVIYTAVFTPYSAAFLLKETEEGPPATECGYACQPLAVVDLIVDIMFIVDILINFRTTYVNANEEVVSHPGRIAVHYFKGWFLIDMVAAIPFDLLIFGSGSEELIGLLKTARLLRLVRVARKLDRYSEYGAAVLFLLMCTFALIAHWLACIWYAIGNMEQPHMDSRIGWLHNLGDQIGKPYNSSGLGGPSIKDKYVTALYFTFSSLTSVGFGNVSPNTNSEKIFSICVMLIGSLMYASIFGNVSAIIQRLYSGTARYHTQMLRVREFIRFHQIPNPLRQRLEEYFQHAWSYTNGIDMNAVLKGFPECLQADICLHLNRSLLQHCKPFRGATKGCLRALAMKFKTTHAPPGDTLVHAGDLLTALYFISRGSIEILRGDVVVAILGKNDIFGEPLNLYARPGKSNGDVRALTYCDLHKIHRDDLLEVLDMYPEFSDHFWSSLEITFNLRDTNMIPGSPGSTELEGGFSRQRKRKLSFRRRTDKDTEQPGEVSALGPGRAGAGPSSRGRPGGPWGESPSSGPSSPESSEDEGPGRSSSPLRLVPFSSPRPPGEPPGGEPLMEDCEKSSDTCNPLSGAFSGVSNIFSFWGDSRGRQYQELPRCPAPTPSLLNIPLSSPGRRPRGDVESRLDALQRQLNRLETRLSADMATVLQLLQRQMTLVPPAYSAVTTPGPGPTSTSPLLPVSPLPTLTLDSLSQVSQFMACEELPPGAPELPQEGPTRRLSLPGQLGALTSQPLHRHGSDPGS

Compound	hERG current change (%, negative = inhibition) at 10uM [%]
C1CCC(NC2=NCCC2)CC1.Cl	-1.01
Cc1c(C(=O)NNC(=O)c2ccncc2)oc2ccccc12	-5.92
CC(/C=C/c1ccccc1)=N\NC(=O)c1ccc2c(c1)OCCO2	3.3
CN(CC(=O)Nc1ccc(OC(F)(F)F)cc1)C1CCCCC1.Cl	-61.6
C#CC[N+](C)(C)CCCCCCCCCC.[Br-]	-38.4
CCCn1c(SCC(=O)Nc2ccccc2N2CCCCC2)nc2c1c(=O)n(C)c(=O)n2C	-29.9
COc1ccc(CC(=O)Nc2cccc(-c3nnc(-c4cccc(C)c4)o3)c2)cc1OC	11.3
CCCNS(=O)(=O)c1ccc(OCC(=O)N2CCc3ccccc3C2)c(C)c1	-65.9
Cc1ccc(-c2nc(CN(C)C(C3CC3)C3CC3)c(C)o2)cc1	-56.6
CCn1cc(CN2CCC(n3nccc3NC(=O)c3cccc(F)c3)CC2)c(C)n1	-2.72
CC1=C(C(=O)OCc2ccccc2)C(c2ccccc2[N+](=O)[O-])NC(=O)N1C (centres unmarked)	1.71
CC(=O)Nc1cccc(C(=O)Nc2ccc(S(=O)(=O)NC3=NCCCCC3)cc2)c1	17
CCCCCn1c(SCC(=O)CC(=O)OCC)nc2cc(C(=O)N3CCC(C(N)=O)CC3)ccc2c1=O	-17.7
C=CCNC(=O)c1cc(-c2ccccc2O)on1	8.16
COc1ccccc1-c1nn(-c2ccccc2)cc1C(=O)NCC(c1ccco1)N1CCCC1 (centres unmarked)	-53
Cc1ccc(S(=O)(=O)NCCC(=O)NC2CCCCC2C)cc1 (centres unmarked)	3.4
O=C(COc1ccccc1Cl)Nc1ccc(S(=O)(=O)N2CCOCC2)cc1	15.4
CC1CCCC(C)N1CC(O)COCC1COc2ccccc2O1.Cl (centres unmarked)	-15.8
Cc1ccc(CN2C3CCCC2CC(NC(=O)c2ccc(C)cc2)C3)cc1 (centres unmarked)	-77.7
COc1cc(CNCCO)cc(Cl)c1OCc1ccc(Cl)cc1Cl.Cl	-7.34
CCOC(=O)c1c(NC(=O)Cn2cnc3scc(-c4ccc(C)cc4)c3c2=O)sc(C)c1C	-14.5

Compound	hERG current change (%, negative = inhibition) at 10uM [%]
O=S(=O)(NCCc1cn2ccccc2n1)c1ccc(-c2ccccc2)cc1	-62
CCCCOCCCNC(=O)c1ccc(OC)cc1	-6.63
CC(=O)c1ccc(NC(=S)N2CCCC(CO)C2)cc1 (centres unmarked)	5.17
CCOC(=O)N1CCC(N2CCCC(CO)(Cc3cccc(Cl)c3)C2)CC1 (centres unmarked)	-49
O=P(C(c1ccc2c(c1)OCO2)N1CCOCC1)(N1CCOCC1)N1CCOCC1 (centres unmarked)	4.64
O=C(Nc1cccnc1)c1cc2c(s1)-c1ccccc1OC2	-2.06
Cn1nc(C(=O)N2CCN(c3ccccc3)CC2)c2c1-c1ccccc1S(=O)(=O)C2	-40.9
CN(CCOc1ccccc1)C(=O)c1cc([N+](=O)[O-])ccc1N1CCOCC1	-27.3
CN(Cc1ccc(F)cc1)C(=O)c1cccc(NS(=O)(=O)c2ccccc2)c1	-13.4
O=S(=O)(c1ccc(Cl)cc1)N1CCN(C(=S)Nc2ccccc2F)CC1	2.92
Cc1ccc(C)c(CN2CCC(CNC(=O)Nc3ccc(C)c(C)c3)CC2)c1	-74.3
COc1ccc(C(=O)NC(=S)Nc2nc(C)cc(C)n2)cc1Br	23.1
COc1cc(O)c(C(CC(=O)N2CCCCC2)c2ccc3c(c2)OCO3)c(OC)c1 (centres unmarked)	5.41
C/C(=N\Nc1nc2ccccc2[nH]1)c1ccccn1	-72.8
CCCN1C(=O)/C(=C/C=C2\N(CC)c3ccccc3C2(C)C)SC1=S	8.96
CN1CCC(Oc2ccc(Sc3ccccc3)cc2)CC1.Cl	-67
Cc1ccc(CN2C(=O)c3ccccc3Sc3ccc(C(=O)NCCN4CCOCC4)cc32)cc1	-15.2
O=C(COc1ccccc1)Nc1ccc([N+](=O)[O-])cc1	1.57
O=C(Nc1cccc(Cl)c1N1CCOCC1)c1ccc(Br)o1	6.64
CCCCCN(C(=O)CCC(=O)OCC(=O)c1ccc(C(C)CC)cc1)c1c(N)n(CCCC)c(=O)[nH]c1=O (centres unmarked)	8.1
COc1cccc(CN(C)CC(=O)NNC(=O)c2ccc(Cl)cc2)c1	-12.5

Compound	hERG current change (%, negative = inhibition) at 10uM [%]
O=C(C1=C[C@H](c2ccc(C(F)(F)F)cc2)C[C@H](OCCCCO)O1)N1CCN(Cc2ccccc2)CC1	-49.6
Cn1c(=O)c2c(nc(CN3CCN(c4ccccc4)CC3)n2CCN2CCOCC2)n(C)c1=O	-21.7
CCOc1ccccc1CN1CCC(n2nccc2NC(=O)CCc2ccccc2)CC1	-38.6
O=C(NCc1ccccc1)c1ccco1	2.34
CN1CCN(CCCNC(=O)c2ccc(CS(=O)(=O)c3ccc(Br)cc3)o2)CC1	-10.3
O=C(Nc1nccs1)C(c1ccccc1)N1CCCC1 (centres unmarked)	-7.89
CC(NCc1ccc(Cl)cc1Cl)C(O)c1ccccc1.Cl (centres unmarked)	-26.6
Cc1c(NC(=O)C(C)OC(=O)CC2CC3CCC2C3)c(=O)n(-c2ccccc2)n1C (centres unmarked)	-9.36
CCOC(=O)C1CCN(Cc2cc(=O)oc3cc(C)ccc23)CC1	-47.8
COc1ccccc1C(=O)NCCOc1ccc(C)c(C)c1	18.5
O=C(CN1CCN(S(=O)(=O)c2ccccc2)CC1)Nc1ccccc1C(=O)c1ccccc1	-19.4
COc1ccc(S(=O)(=O)N2Cc3ccccc3CC2C(=O)N2CCOCC2)cc1OC (centres unmarked)	-18.7
CCc1nc(N=Nc2c(O)[nH]c3ccccc23)c2c3c(sc2n1)CCC3	13.7
CCOC(=O)c1cnc2c(C)cc(C)cc2c1NCCCN1CCOCC1	-59.7
CCOc1ccc(NC(=O)C2CCC(C)(C(=O)O)C2(C)C)cc1 (centres unmarked)	6.49
COc1ccc(CNCCc2c[nH]c3ccccc23)c(OC)c1OC.O=C(O)C(=O)O	-7.44
CSc1ccccc1NC(=O)CN(C)S(=O)(=O)c1ccc(F)cc1	-35.2
CCCCCCCC[n+]1cccc(C(=O)N(CC)CC)c1.[Br-]	13
CCOC(=O)N1CCN(C(=O)/C(=C/c2ccc(F)cc2)NC(=O)c2ccccc2)CC1	-48.5
Cc1ccc2c(CN3CCN(S(=O)(=O)c4ccccc4C(F)(F)F)CC3)cc(=O)oc2c1	-57.3
Fc1ccccc1CSc1ncnc2sc3c(c12)CCCC3	2.75

Compound	hERG current change (%, negative = inhibition) at 10uM [%]
Nc1nnc(SCc2nnc(-c3ccccc3)o2)s1	-1.84
CC/C(CC(c1ccccc1)c1c(O)c2ccccc2oc1=O)=N\NC(N)=S (centres unmarked)	2.2
CC(=O)c1ccc(N2CCN(C(=O)C3CCN(S(=O)(=O)c4ccc5c(c4)CC(C)N5C(=O)C4CC4)CC3)CC2)cc1 (centres unmarked)	-8.83
Cc1ccc(-n2c(SCC(=O)Nc3ccc(N4CCOCC4)cc3)nc3ccccc3c2=O)cc1	6.08
COc1ccc(-c2nc(CN3CCCCC3CCc3ccccn3)c(C)o2)cc1 (centres unmarked)	-90.7
CCCN1CCN(C(=O)CCS(=O)(=O)c2cc3c(cc2Cl)NC(=O)CO3)CC1	-48
O=c1nc2n(c3c4c(sc13)CCC4)CCC2	5.51
Cc1cc(Cl)c(S(=O)(=O)NCc2cccnc2)cc1OCC(N)=O	10.1
O=c1[nH]c(=S)n(CCC2=CCCCC2)c(O)c1C=NC1CCN(Cc2ccccc2)CC1	-55
O=C(Nc1ncccn1)c1ccc([N+](=O)[O-])cc1[N+](=O)[O-]	-7.61
COc1ccc(Cn2c(=O)c3[nH]cnc3n(-c3ccccc3C)c2=O)cc1	7.7
CCC(=O)N1CCc2cc(Br)cc(S(=O)(=O)CCC(=O)NCCc3ccccc3)c21	3.68
CCC(C)NC(=O)Cn1c(=O)sc2ccccc21 (centres unmarked)	4.15
CN1CCC(OC(=O)c2ccccc2)CC1.Cl	7.92
COC(=O)c1cc(Cl)c(NC(=O)/C=C/c2ccc(Cl)cc2)cc1OC	-15.7
Cc1cccc(NC(=S)N(CCCN2CCOCC2)C(C)c2cc3ccccc3o2)c1C (centres unmarked)	-20.9
Cc1ccc(Cc2cnc(N3C(=N)SC(c4ccccc4)C3=O)s2)cc1 (centres unmarked)	3.87
O=C(O)COCC(=O)NC1CCN(Cc2ccccc2)CC1	12.5
O=C(CN1C(=O)/C(=C/c2ccc(C(F)(F)F)cc2)Sc2ccccc21)NCCCN1CCOCC1	-65.6
COc1ccc(CCNCc2ccc(OCc3ccc(Cl)nc3)c(OC)c2)cc1OC.Cl	-63.3
